For eight compounds, growth results are on record in PubChem BioAssay (NCI).

This is part of a sample that, as a whole, favours compounds with a hit. Of some 83,000 tested, about 20% had one in any assay.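 Interpretation: 100, growth as untreated; towards 0, rising growth inhibition; 0, no net growth; 0 to -100, cell death. Compounds scoring below 10 were considered active.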 Unmarked numbers belong to inactive results. The source made the active and inactive calls.

Among the test systems are NCI-H23 lung; NCI-H226 lung; NCI-H322M lung; HOP-62 NSCLC; NCI-H460 lung; HOP-92 NSCLC; NCI-H522 lung; A549/ATCC NSCLC; 786-0 renal; COLO 205 colon; DU-145 prostate; K-562 leukemia; MALME-3M melanoma; RXF 393 renal; SF-268 CNS; SF-295 CNS; SF-539 CNS; UACC-257 melanoma; M14 melanoma.
Assay in all cases: NCI-60 one-dose screen, 48 h (100 = growth as untreated, 0 = no growth, -100 = all killed)
Holding throughout (settings): 10 µM unless noted

With `O=C(O)c1cccc(-c2ccc(/C=N/NC(=O)c3[nH]c4ccc(Br)cc4c3-c3ccccc3)s2)c1`, the growth is 26.4% in the experiment on NCI-H23 lung; 57.6% in the experiment on NCI-H226 lung; 58.8% in the experiment with NCI-H322M lung; 53.2% with HOP-62 NSCLC; 42.9% in the experiment on NCI-H460 lung; 60.3% in the experiment with HOP-92 NSCLC. The growth with NCI-H522 lung is 0.263% (active); in the experiment with A549/ATCC NSCLC it was 68.9%; in the experiment with 786-0 renal, 50.9%; with COLO 205 colon, 101%; in the experiment on DU-145 prostate, 55.6%; with K-562 leukemia, 19.8%. Also, the growth with MALME-3M melanoma was 57.9%; in the experiment on RXF 393 renal it was -2.3% (active); in the experiment with SF-268 CNS, 39%; in the experiment on SF-295 CNS it was 15.6%; in the experiment on SF-539 CNS, 16.1%; with UACC-257 melanoma, 85.5%. The growth with M14 melanoma is 47.9%.
In the case of `N#Cc1c(-c2cccc(O)c2O)cc(-c2ccc3ccccc3c2)[nH]c1=O`, the growth is 52.1% in the experiment with NCI-H23 lung; 68.3% in the experiment on NCI-H226 lung; 72.7% with NCI-H322M lung; 49.2% with HOP-62 NSCLC; 41.7% in the experiment on NCI-H460 lung; 28% in the experiment with HOP-92 NSCLC. In addition, the growth in the experiment on NCI-H522 lung was 51.3%; in the experiment with A549/ATCC NSCLC it was 84.9%; with 786-0 renal it was 64.1%; in the experiment with COLO 205 colon, 84%; with DU-145 prostate it was 57%; with K-562 leukemia, 67.1%. For the same compound, the growth in the experiment on MALME-3M melanoma is 59.1%; in the experiment with RXF 393 renal it was 39.3%; in the experiment with SF-268 CNS it was 58.6%; in the experiment on SF-295 CNS it was 83.6%; in the experiment with SF-539 CNS, 28.8%; in the experiment with UACC-257 melanoma it was 99.9%. Also, in the experiment with M14 melanoma, the growth is 65.1%.
For `COc1cc(CNC(=O)/C=C/c2ccc3c(c2)OCO3)ccc1OCc1cn(-c2ccc([N+](=O)[O-])cc2)nn1`, the growth was 88.8% in the experiment on NCI-H23 lung; 60.6% in the experiment with NCI-H226 lung; 91.5% in the experiment on NCI-H322M lung; 77.8% in the experiment with HOP-62 NSCLC; 94.6% in the experiment on NCI-H460 lung; 96.7% with HOP-92 NSCLC. The growth in the experiment with NCI-H522 lung is 84.9%; in the experiment on A549/ATCC NSCLC it was 91.6%; in the experiment on 786-0 renal, 90.6%; in the experiment with COLO 205 colon, 118%; with DU-145 prostate, 103%; in the experiment on K-562 leukemia, 92.8%. The growth in the experiment on MALME-3M melanoma was 87.6%; in the experiment with RXF 393 renal, 72.2%; in the experiment with SF-268 CNS, 86.9%; in the experiment with SF-295 CNS, 88%; with SF-539 CNS it was 79.8%; with UACC-257 melanoma, 91.5%. Besides, the growth in the experiment with M14 melanoma was 92.9%.
With `O=C(NNc1ccccc1)n1c(=O)c2ccccc2c(=O)n1-c1ccccc1`, the growth in the experiment with NCI-H23 lung was 100%; with NCI-H226 lung, 95.7%; with NCI-H322M lung, 98.8%; in the experiment on HOP-62 NSCLC, 90.7%; in the experiment with NCI-H460 lung it was 105%; in the experiment on HOP-92 NSCLC, 93.9%. Also, the growth was 86.4% in the experiment on NCI-H522 lung; 83.1% in the experiment on A549/ATCC NSCLC; 92.5% with 786-0 renal; 109% in the experiment with COLO 205 colon; 104% with DU-145 prostate; 45.8% in the experiment on K-562 leukemia. Further, the growth is 96.5% with MALME-3M melanoma; 109% with RXF 393 renal; 92.8% in the experiment on SF-268 CNS; 87.2% in the experiment with SF-295 CNS; 97.5% in the experiment on SF-539 CNS; 77.6% in the experiment on UACC-257 melanoma. In addition, in the experiment on M14 melanoma, the growth was 100%.
Consider `CC1=C(C(=O)c2ccccc2)C(c2cccc3ccccc23)n2c(nc3ccccc32)N1` (configuration not stated), for which the growth in the experiment on NCI-H23 lung is 56.5%; in the experiment on NCI-H226 lung, 50%; in the experiment with NCI-H322M lung, 87.5%; in the experiment on HOP-62 NSCLC, 40.4%; with NCI-H460 lung, 87%; with HOP-92 NSCLC, 60.4%. The growth in the experiment on NCI-H522 lung is 66.5%; with A549/ATCC NSCLC it was 40.8%; in the experiment on 786-0 renal, 70.6%; in the experiment on COLO 205 colon it was 65.3%; in the experiment with DU-145 prostate it was 67.3%; with K-562 leukemia, 39.3%. The growth in the experiment on MALME-3M melanoma was 57.4%; in the experiment on RXF 393 renal, 76.4%; with SF-268 CNS it was 60.1%; in the experiment on SF-295 CNS, 76.9%; in the experiment with SF-539 CNS, 1.2% (active); in the experiment on UACC-257 melanoma, 84%. Also, in the experiment on M14 melanoma, the growth was 73.5%.
On to `CSc1ccccc1NC(=O)c1ccc2nnn(/C(C#N)=C/c3ccccn3)c2c1`, for which the growth with NCI-H23 lung was -96.6% (active); in the experiment on NCI-H226 lung, -94.6% (active); in the experiment with NCI-H322M lung it was 40.5%; in the experiment on HOP-62 NSCLC, 6.29% (active); in the experiment with NCI-H460 lung, -44% (active); in the experiment with HOP-92 NSCLC, -80.8% (active). Besides, the growth in the experiment on NCI-H522 lung is -96.4% (active); in the experiment on A549/ATCC NSCLC it was -27.2% (active); in the experiment with 786-0 renal it was -98.5% (active); with COLO 205 colon it was -83.1% (active); with DU-145 prostate it was -97.9% (active); with K-562 leukemia, 1.03% (active). In addition, the growth with MALME-3M melanoma was -94.7% (active); in the experiment on RXF 393 renal, -98.8% (active); in the experiment with SF-268 CNS, 6.52% (active); with SF-295 CNS, 2.24% (active); with SF-539 CNS it was -100% (active); in the experiment with UACC-257 melanoma, -89.8% (active). The growth in the experiment on M14 melanoma is -93.6% (active).
In the case of `C=Cn1cc(C(=O)O)c(=O)c2cc(F)c(N3CCN(c4nccc(-c5nccs5)n4)CC3)cc21`, the growth in the experiment with NCI-H23 lung is -60.5% (active); in the experiment on NCI-H226 lung, -20.5% (active); in the experiment with NCI-H322M lung it was -14.5% (active); in the experiment with HOP-62 NSCLC, -34.4% (active); in the experiment with NCI-H460 lung it was 9.63% (active); in the experiment with HOP-92 NSCLC, -32.7% (active). Further, the growth with NCI-H522 lung was -76.6% (active); with A549/ATCC NSCLC it was -34.3% (active); in the experiment on 786-0 renal, -22.3% (active); in the experiment with COLO 205 colon, -61.5% (active); with DU-145 prostate, -3.99% (active); with K-562 leukemia, 11.4%. Also, the growth with MALME-3M melanoma was -29.2% (active); in the experiment with RXF 393 renal, -52.3% (active); in the experiment on SF-268 CNS it was 22%; with SF-295 CNS, -26.4% (active); in the experiment on SF-539 CNS, -42.7% (active); with UACC-257 melanoma, -27.3% (active). In addition, in the experiment with M14 melanoma, the growth is -1.11% (active).
With `C=C1CC[C@@H]2[C@]3(C)COC(c4cn[nH]c4-c4ccc(OC)cc4)O[C@@H]3CC[C@@]2(C)[C@@H]1C/C=C1/C(=O)OCC1O` (some centres not stated), the growth in the experiment on NCI-H23 lung is -12.6% (active); with NCI-H226 lung, -45% (active); in the experiment on NCI-H322M lung, 32.6%; with HOP-62 NSCLC, -56.9% (active); in the experiment with NCI-H460 lung, -49.6% (active); with HOP-92 NSCLC, -34.5% (active). Also, the growth with NCI-H522 lung was -18.4% (active); in the experiment with A549/ATCC NSCLC it was 7.46% (active); in the experiment on 786-0 renal it was -89.7% (active); in the experiment on COLO 205 colon it was -83.1% (active); in the experiment with DU-145 prostate it was -27.2% (active); in the experiment on K-562 leukemia, -31.2% (active). Further, the growth in the experiment on MALME-3M melanoma was -62.1% (active); in the experiment with RXF 393 renal, -58.5% (active); in the experiment with SF-268 CNS, 3.8% (active); with SF-295 CNS, -41.9% (active); in the experiment with SF-539 CNS, -87.2% (active); in the experiment on UACC-257 melanoma, -24.6% (active). Moreover, the growth with M14 melanoma was -50.9% (active).
